Laboratory results published in PubChem BioAssay (NCI).
Compounds without any hit were thinned out: in the full panel of roughly 79,000, 15% have a hit. No stated cut-off is given here; in the data, active means growth inhibition above about 70%; inactive means the rest.

Assays:
[1] = NCI Yeast Anticancer Drug Screen. Data for the rad50 strain (AID 155);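 further: 0% = growth of vehicle-only cultures of the same strain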; details: S. cerevisiae rad50 strain growth inhibition; at 50.0 µM; hits give high values
Outline: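 DNA repair mutant yeast, compound exposure, growth read-out; inhibition is taken relative to vehicle.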

[2] = NCI Yeast Anticancer Drug Screen. Data for the mec2-1 strain (AID 157); details: S. cerevisiae mec2-1 strain, at 50.0 µM, hits give high values
Outline: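 Each compound was tested on mec2-1 yeast, a strain altered in DNA damage repair or cell cycle control. Growth inhibition is reported relative to vehicle.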

[3] = NCI Yeast Anticancer Drug Screen. Data for the sgs1 mgt1 strain (AID 161);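 further: 0% = growth of cultures given vehicle only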; details: S. cerevisiae sgs1 mgt1 strain, at 50.0 µM, hits give high values
Outline: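 Test agents were incubated with a DNA-repair-mutant yeast strain. Growth was then read and compared against vehicle-treated controls.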

[4] = NCI Yeast Anticancer Drug Screen. Data for the cln2 rad14 strain (AID 165);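 further: 0% = growth equal to vehicle treated cultures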; details: S. cerevisiae cln2 rad14 strain, at 50.0 µM, hits give high values
Outline: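 Test compounds were added to cln2 rad14 yeast cultures; inhibition of growth was then determined by comparison with vehicle treatment.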

[5] = NCI Yeast Anticancer Drug Screen. Data for the bub3 strain (AID 167); details: S. cerevisiae bub3 mutant strain, at 50.0 µM, hits give high values
Outline: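 In this screen, a yeast mutant lacking normal mitotic checkpoint function is challenged with compound. Relative growth versus vehicle gives the inhibition value.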

[6] = NCI Yeast Anticancer Drug Screen. Data for the mlh1 rad18 strain (AID 175); details: S. cerevisiae mlh1 rad18 strain growth inhibition; at 50.0 µM; hits give high values
Outline: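 Inhibition values reflect reduced growth of mutant yeast versus vehicle-treated controls following compound exposure; the mutations affect DNA damage repair.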

Measured: growth inhibition

COc1ccc2[nH]cc(CN3CCC(CO)(c4ccccc4)CC3)c2c1
inactive: [1] 13.4% | [2] 1.2% | [3] -16.4% | [4] 6.9% | [5] 5.95%

O=C1C=C(NCCCCC2CCCCC2)c2ccccc2C1=O
inactive: [1] 11.8% | [2] -3.25% | [3] 0.15% | [4] 11.2% | [5] -9.3%

Fc1ccc(NC(=S)Nc2ccc(F)cc2)cc1
inactive: [1] -19.4% | [2] -5.8% | [3] -10.7% | [4] -6.65% | [5] 15.1%

O=C(CC(C(=O)c1ccsc1)c1cccs1)c1cccs1 (stereo not given)
inactive: [1] 50.9% | [2] 14.2% | [3] 57.3% | [4] 36.4% | [5] 59.6%

O=C(O)c1cccc(Br)c1
inactive: [1] 4.85% | [2] -19.1% | [3] -8.4% | [4] -38.2% | [5] -5.7%

Cc1c(O)nc(N)[nH]c1=O
inactive: [1] 2.65% | [2] -24% | [3] -22.6% | [4] 1.7% | [5] -13.3%

O=C(O)/C(=C\c1ccncc1)c1cccc2ccccc12
inactive: [1] 0.85% | [2] -12% | [3] -37.4% | [4] -24.9% | [5] -32%

CC(=O)n1cc(CS)c(=O)[nH]c1=O
inactive: [1] -6.2% | [2] 1.2% | [3] -2.5% | [4] -15.2% | [5] -2.6% | [6] -19.4%

C#CC(O)C(CC)CCCC (stereo not given)
inactive: [1] -11.1% | [2] -46.5% | [3] -14.7% | [4] -10.4% | [5] -12.8%

CNCC1OC(OC)C2OC(C)(C)OC12 (stereo not given)
inactive: [1] -5.05% | [2] 5.1% | [3] 8.15% | [4] -25.5% | [5] -21.1%

Cc1ccccc1C=O
inactive: [1] -2.75% | [2] -32.6% | [3] 5.15% | [4] -3.35% | [5] -0.2%

CCCCCCCC/C=C/CCCCCCCC(=O)NN(C)C
inactive: [1] -1.4% | [2] -7.6% | [3] -0.5% | [4] -59.2% | [5] -3.95%

O=C(c1ccccc1)N1CC2CCC1CN2C(=O)c1ccccc1
inactive: [1] 15.8% | [2] 15.2% | [3] 4% | [4] 6.95% | [5] 42.7% | [6] -8.45%

COC(=O)C(=O)C(C(=O)C(=O)Nc1cc(C)ccc1C)c1nc2ccccc2[nH]c1=O (stereo not given)
inactive: [1] 13% | [2] -11.9% | [3] 14.4% | [4] 21.1% | [5] -13.7%

CC1(C)CC2(CC3(C1)SCCS3)SCCS2
inactive: [1] -11.2% | [2] -5.25% | [3] -8.8% | [4] 5.45% | [5] -5.8%

O=C1CC2(CCCC2)C(=O)N1c1cccc([N+](=O)[O-])c1
inactive: [1] 10.8% | [2] 5% | [3] 17.4% | [4] 11% | [5] 11.7%

CCC(=O)C1CCCCN1 (stereo not given)
inactive: [1] 10.7% | [2] 17.1% | [3] -11.1% | [4] -48.4% | [5] -3.15%

CC(C)(C)OC(=O)CC1(O)CCCCC1
inactive: [1] 4.15% | [2] -5.9% | [3] -6.05% | [4] 4.75% | [5] 4% | [6] 8.05%

Cc1cc(O)c(/C=N/C(=S)NCCc2ccccc2)c(=O)o1
inactive: [1] -4.35% | [2] -29.5% | [3] -9.5% | [4] 10.3% | [5] 6.55%

CCOC(=O)C1=C(C)NC(C)=C(C(=O)OCC)C1
inactive: [1] 14.9% | [2] -5.8% | [3] -1.5% | [4] -41.1%

CCOC(=O)c1c(C)[nH]c(C2=NCCC2)c1C
inactive: [1] -8.7% | [2] 5.3% | [3] 1.7% | [4] -55.9% | [5] 2.95%

Cc1cc(OC(=O)Nc2cccc(Cl)c2C)ccc1[N+](=O)[O-]
inactive: [1] 1.35% | [2] 53.4% | [3] 25.6% | [4] 3.95% | [5] 48.9%

CN1CC(CN2CCCCCC2)C(O)C(c2ccccc2)C1 (stereo not given)
inactive: [1] 1.7% | [2] -7.1% | [3] 18% | [4] 7.85% | [5] -1.5%

Oc1cc2c(c3c(O)c4ccccc4c(O)c13)=NC1CCCCC1N=2 (stereo not given)
inactive: [1] 6.25% | [2] 9.6% | [3] 20.6% | [4] 7.6% | [5] 15.3%

COC(=O)/C(N=Nc1cccc(C)c1)=C(\C)O
inactive: [1] 8.65% | [2] 5.65% | [3] 5.3% | [4] 19.9% | [5] 9.8%

Cc1cc2ccccc2c2cc3ccccc3cc12
inactive: [1] -2.35% | [2] -6.4% | [3] 8.45% | [4] 11.8% | [5] -2.05%

CCn1c(C)nc([N+](=O)[O-])c1Sc1ncc[nH]1
inactive: [1] -7.8% | [2] 0.7% | [3] -11.4% | [4] 27.8% | [5] 10.2%

O=C1c2ccccc2C(=O)C2C1C1C(=O)c3ccccc3C(=O)C21 (stereo not given)
inactive: [1] -14.6% | [2] -1.5% | [3] 2.45% | [4] -20.2% | [5] -8.6%

CC(=O)c1cccc2cc(CC(=O)c3ccccc3)c(=O)oc12
inactive: [1] 12.2% | [2] 5.6% | [3] 6.4% | [4] -33.1% | [5] 11.1%

Cc1ccc(OC(=O)c2cc([N+](=O)[O-])cc([N+](=O)[O-])c2)cc1
inactive: [1] 4.4% | [2] -0.5% | [3] 13.3% | [4] -12.8% | [5] 2%

CN(NC(=O)c1ccccc1)C(=O)c1ccccc1
inactive: [1] 15.6% | [2] 7.4% | [3] 11.6% | [4] -15% | [5] 6.05%

C=C[Si](Cl)(Cl)c1ccccc1
inactive: [1] 15.9% | [2] -2.45% | [3] 1.65% | [4] -0.15% | [5] 6.5%

c1ccc2c(CCNC3=NCCO3)cccc2c1
inactive: [1] -11.1% | [2] -16.6% | [3] -10.8% | [4] -7.5% | [5] -1.6%

COc1cc(/C=C2/C(=O)N(C(=O)c3ccc(Cl)cc3)N=C2C)cc(OC)c1OC
inactive: [1] 10% | [2] -5.75% | [3] 2.95% | [4] -48.1% | [5] 24.6% | [6] 39%

COC(=O)CCCCCNC(=O)NCCCCCC(=O)OC
inactive: [1] 4.6% | [2] -21% | [3] -1.2% | [4] 6.25% | [5] -11.4%

O=C(/C=C/c1cccs1)c1ccc(C(=O)/C=C/c2cccs2)cc1
inactive: [1] -32.6% | [2] -46.4% | [3] -18% | [4] 11.2% | [5] -3.5%

COc1cc(O)c(O)cc1C(C)(C)C
inactive: [1] 35.9% | [2] 24.6% | [3] 45.4% | [4] -11.7% | [5] 36.5%

O=C(O)C1Cc2c([nH]c3ccccc23)C(c2cccs2)N1 (stereo not given)
inactive: [1] 27.7% | [2] 7.6% | [3] 8.7% | [4] 0.5% | [5] -19.8%

O=C1/C(=C/c2ccc3c(c2)OCO3)CC/C1=C\c1ccc2c(c1)OCO2
inactive: [1] -10.2% | [2] 5.35% | [3] -19.7% | [4] -55.6% | [5] -13.7%

COC(=O)c1ccccc1N(C)C(=O)c1cc(OC)c(OC)c(OC)c1
inactive: [1] -27.4% | [2] -37% | [3] -5.75% | [4] -11.1% | [5] -19.4% | [6] -8.85%

C[N+](C)(CCNCC(N)=O)CC(N)=O
inactive: [1] -17.6% | [2] -4.2% | [3] -19.1% | [4] -9.95% | [5] 5.15% | [6] -1.5%

Cc1cc2nc3ccc(=[N+](C)C)cc-3sc2cc1N
inactive: [1] -24.2% | [2] -39.8% | [3] -20.6% | [4] -14.2% | [5] -25.8% | [6] -24.1%

O=c1/c(=C/c2ccco2)sc2nc3ccccc3n12
inactive: [1] 15.8% | [2] 5.35% | [3] 14.5% | [4] 29.8% | [5] 30.1% | [6] 20.4%

N#CCCN(C1=NN(C(=O)CC(=O)Nc2ccc(Cl)cc2)C(c2ccccc2)C1)c1ccc(Cl)cc1 (stereo not given)
inactive: [1] 14.3% | [2] -13.7% | [3] -17.6% | [4] 10.7% | [5] -5.55% | [6] -8.35%

O=[N+]([O-])c1cccc(-c2csc(NNC3=NC/C(=C/c4ccc5c(c4)OCO5)S3)n2)c1
inactive: [1] 33.5% | [2] -7.9% | [3] 33% | [4] -33.5% | [5] 23.6% | [6] 22.1%

O=C(NC12CC3CC(NC(=O)c4ccccc4)(CC(C1)c1ccccc13)C2)c1ccccc1
inactive: [1] 42.9% | [2] 40.2% | [3] 57.4% | [4] 27.4% | [5] 52.5% | [6] 38.4%
